SMILES strings stand for the structures. The panel holds about 83,000 compounds, 20% with a hit somewhere; the sample as a whole holds those more often.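 The endpoint reported here, percent growth, reads 100 for growth as untreated, 0 for no net growth and -100 for all cells dead.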 A number with no mark means an inactive call. Activity calls are given as the source filed them. How the source made its calls: active means growth percent below 10; inactive means the rest.

Common to all, as to assay: NCI-60 one-dose screen, 48 h (100 = growth as untreated, 0 = no growth, -100 = all killed)
What all share (conditions): 10 µM unless noted

The test system of test [1] is NCI-H23 lung.
Test [2] relates to NCI-H226 lung.
The test system of test [3] is NCI-H322M lung.
Test [4] concerns HOP-62 NSCLC.
For test [5], the system named is NCI-H460 lung.
In test [6] the test system is NCI-H522 lung.
Test [7] deals with A549/ATCC NSCLC.
Test [8] has as its system 786-0 renal.
Test [9] concerns COLO 205 colon.
The test system of test [10] is DU-145 prostate.
The subject of test [11] is MALME-3M melanoma.
Test [12] concerns MDA-MB-231 breast.
The subject of test [13] is RXF 393 renal.
For test [14], the system named is SF-268 CNS.
Test [15] has as its system SF-295 CNS.
The subject of test [16] is SF-539 CNS.
The test system of test [17] is UACC-257 melanoma.
For test [18], the system named is M14 melanoma.

For `Cc1cc(-c2ccccc2)on1`, the growth in [1] was 106%; in [2], 99.4%; in test [3] it was 90.5%; in [4], 92.9%; in test [5], 112%; in test [6] it was 97.9%. In addition, the growth in test [7] was 104%; in test [8], 95.2%; in [9] it was 109%; in [10] it was 111%; in test [11], 102%; in test [12] it was 105%. The growth was 119% in test [13]; 103% in test [14]; 100% in test [15]; 88.8% in test [16]; 109% in test [17]; 105% in test [18].

With `COc1ccccc1CNCCCN1C(=O)c2ccc3c4c(ccc(c24)C1=O)C(=O)N(CCCCNCCCN)C3=O`, the growth in test [1] was -41.7% (active); in [2], 62.6%; in [3] it was 5.96% (active); in [4], 40.1%; in test [5], -38.5% (active); in [6], -78.4% (active). The growth in test [7] was 33%; in test [8], 40%; in test [9], -83.7% (active); in test [10], -72.6% (active); in [11], -95.6% (active); in [12], 9.1% (active). In addition, the growth in test [13] was -4.56% (active); in test [14] it was 2.12% (active); in [15] it was 54.8%; in [16], -61.1% (active); in [17], -95% (active); in test [18], -49.3% (active).

`Nc1ccc(C2=NNC(=O)Cc3cc4c(cc32)OCCO4)cc1Cl`: the growth in test [1] was 20.9%; in test [2], 68.5%; in test [3], 61.1%; in [4], 46%; in test [5] it was 10.6%; in test [6], 11%. In addition, the growth in [7] is 40.3%; in test [8], 54.3%; in [9], 26.9%; in test [10], 67.5%; in test [11] it was 40.9%; in test [12], 61.4%. The growth in test [13] is 49.9%; in test [14] it was 59.7%; in test [15] it was 15.9%; in test [16], 49.4%; in test [17], 72.7%; in [18], 16.8%.

In the case of `Nc1c(N)c2ccccc2c2ccccc12`, the growth in [1] was 98.4%; in [2] it was 92.2%; in test [3] it was 115%; in test [4], 95%; in [5], 113%; in test [6], 111%. In addition, the growth in test [7] was 105%; in test [8], 103%; in [9], 124%; in test [10], 111%; in [11] it was 110%; in test [12], 85.3%. Moreover, the growth in test [13] is 109%; in test [14], 115%; in test [15], 100%; in test [16], 94.6%; in test [17] it was 106%; in test [18], 113%.

`CCCCCCCCOC(=O)C(C)OC(=O)OCCOCCOC(=O)OC(C)C(=O)OCCCCCCCC` (centres undefined): the growth was 113% in test [1]; 102% in test [2]; 92.4% in [3]; 105% in test [4]; 107% in test [5]; 114% in [6]. Further, the growth in [7] is 102%; in [8], 104%; in [9] it was 119%; in test [10] it was 104%; in test [11], 89.3%; in test [12] it was 107%. The growth in test [13] is 110%; in test [14] it was 103%; in test [15], 93.6%; in test [16], 109%; in test [17] it was 107%; in test [18], 96.5%.

Turning to `COc1ccc2c(c1)OC1=C(C(=O)OC1)C2c1cc(OC)c2c(c1)OCCO2` (centres undefined), the growth in test [1] was 16.2%; in test [2] it was -13.6% (active); in test [3], 44.3%; in test [4], 24.1%; in test [5], 6.93% (active); in test [6], -10.7% (active). In addition, the growth is 18% in test [7]; 21.4% in test [8]; -69.6% (active) in test [9]; -13.7% (active) in [10]; 62.9% in test [11]; 25% in [12]. The growth was 37.7% in [13]; 29.5% in [14]; 7.02% (active) in test [15]; 3.93% (active) in test [16]; 61% in test [17]; 4.69% (active) in [18].

On to `CCOC(=O)c1ccc2c(c1)nc(-c1ccc(Cl)cc1)n2-c1cc(C(C)(C)C)[nH]n1`, for which the growth in test [1] was 44.5%; in test [2], 29.5%; in test [3] it was 64.1%; in test [4], 39.3%; in test [5], 23.1%; in test [6] it was 26.1%. In addition, the growth in test [7] was 39.9%; in test [8], 14.1%; in test [9] it was 34.7%; in [10], 53.4%; in test [11], 33.5%; in test [12], 54.1%. Further, the growth in [13] was 21.4%; in [14], 44.8%; in test [15], 16.9%; in [16], 11.3%; in test [17] it was 73.2%; in [18] it was 9.36% (active).

On to `CCOC(=O)c1cnc(SCC)nc1SC#N`, for which the growth in test [1] was 94.6%; in test [2] it was 142%; in [3] it was 103%; in test [4], 121%; in [5], 115%; in test [6], 31.8%. For the same molecule, the growth in test [7] was 101%; in test [8], 101%; in test [9] it was 82.1%; in test [10], 103%; in test [11] it was 97.7%; in [12] it was 98.2%. Further, the growth in test [13] was 173%; in [14], 103%; in test [15], 106%; in test [16] it was 89.2%; in test [17] it was 92.6%; in test [18], 84.7%.

Values taken from PubChem BioAssay (NCI).
